Results filed as inconclusive are left out. Entries that show only a call come without a potency. The source made the active and inactive calls. Calls follow the shape of the dose curve; as a rule, active = well fitted cell-killing curve with a large enough effect; inconclusive = small, poorly fitted or top-dose-only effect, or effect the other way; inactive = flat fitted curve, though single readings scatter.
system: C33A; experiment: Primary qHTS to identify gynecologic anti-cancer compounds using libraries of approved drugs and bioactive compounds (AID 1345084); conditions: Gynecologic cancer cell panel viability, ATPlite luminescence, 48 h; series mostly up to 57.5 µM; also: nearly all actives have a fitted effect of over 55% in size
Summary of the method: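 Cells, 1,000 per well, plated 16 h, then exposed 48 h at 37 C to compounds. Viability by ATPlite luminescence after 15 min at room temperature.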

Compound	Potency
CCC(C)C(=O)O[C@H]1CCC=C2C=C[C@H](C)[C@H](CC[C@@H](O)C[C@@H](O)CC(=O)O)[C@H]21 (stereo partly drawn)	inactive
CC(=O)NC1C(OC(C)(C)C2CCC3(C)C=C(C4CCC5C4(C)CC(O)C4OC(C(C)(C)O)CCC45C)CCC3O2)OC(CO)C(O)C1O (stereo not drawn)	inactive
CC(=O)O[C@@H]1c2c3c(cc(O)c2C(=O)O[C@@H]1C)O[C@@]1(C)[C@@H](O)C[C@H]2C(C)(C)C(=O)C=C[C@]2(C)[C@@H]1C3	inactive
COc1c(C)c(OCC(O)C(C)(C)O)cc2c1COC2=O (stereo not drawn)	inactive
CC(=O)CC1CCC(C(C)C(=O)OCC(O)CO)O1 (stereo not drawn)	inactive
O=C(O)COCCN1CCN([C@H](c2ccccc2)c2ccc(Cl)cc2)CC1	inactive
Nc1nc2c(ncn2[C@@H]2O[C@@H]3COP(=O)(O)O[C@H]3[C@H]2O)c(=O)[nH]1	inactive
CC1=C(C(=O)O)/C(=C/CO[C@@H]2O[C@H](COC(=O)/C=C/c3ccc(O)cc3)[C@@H](O)[C@H](O)[C@H]2O)C(O)C1 (stereo partly drawn)	inactive
Cc1cc(C)c2c(N)c(C(=O)NCc3ccc(Cl)cc3)sc2n1	inactive
CC(=O)OC1C(O)C2C(C)C3=CC(=O)OC3(O)CC2C2(C)CCCC(C)(CO)C12 (stereo not drawn)	inactive
CC(C)C(NC(=O)c1ccc2ccccc2n1)C(=O)NC(CC(=O)O)C(=O)COc1c(F)cccc1F (stereo not drawn)	inactive
O=C(Nc1ccc(-c2ccncc2)cc1)N[C@H](CO)c1ccccc1	inactive
CC1=CC2/C=C(\C)CC[C@@H](O)[C@@H](O)[C@@H]3O[C@@H]3C(=O)[C@]23C(=O)N[C@@H](CC(C)C)[C@@H]3[C@@H]1C (stereo partly drawn)	inactive

Reference: PubChem BioAssay (NCATS)
